An excerpt weighted towards active compounds, which were near 10% of everything screened.
SW480 rerep – inducers of DNA re-replication in SW480 colon cancer cells | SW480 DNA re-replication, Hoechst DNA content imaging, 48 h | Potency, µM (highest dose often 46.1 µM), for inactives: at the top dose re-replication activation, actives largely listed as activators | 340,000 tested, 1.8% active | AID 624297; also: % of control where 0% means no effect; nearly all actives have a fitted effect of over 55% in size
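Compounds, transferred as 23 nL by pin tool, were incubated with cells for 48 hr; DNA content per nucleus was then quantified by Hoechst staining and fluorescence plate imaging.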
MCF10A rereplic – DNA re-replication induction in MCF 10a cells | MCF 10A DNA re-replication, Hoechst nuclear intensity, 48 h | Potency, µM (top dose mostly 46.1 µM), inactives show top-dose activity, positive = re-replication, usual class: activators | 350,000 tested, 2.9% active | AID 624296; also: % of control where 0% means no effect; nearly all actives have a fitted effect of over 50% in size
Gal4-VP16 FLuc – inhibits Gal4-VP16 luciferase reporter, ROR gamma counter-screen; Drosophila S2 Gal4-VP16 UAS-luciferase, luminescence, 20 h; Potency, µM (doses to about 53.6 µM), for inactives: at the top dose activity, negative = inhibition, usual class: inhibitors; 310,000 tested, 3.5% active; AID 2546;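 also: Gal4-VP16 expression switched on by copper sulfate through the metallothionein promoter; % is scaled to controls: 0 for no effect and ±100 for the full control effect; nearly all actives have a fitted effect of over 50% in size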
RORgamma inh – ROR gamma (mouse) transcription inhibition; P51450; Drosophila S2 Gal4-RORgamma UAS-luciferase reporter, 20 h; Potency, µM (top dose mostly 53.6 µM), inactives show top-dose activity change, negative = inhibition, hits mostly inhibitors; 310,000 tested, 5.4% active; AID 2551; also: % is scaled to controls: 0 for no effect and ±100 for the full control effect; nearly all actives have a fitted effect of over 60% in size
Target sequence (P51450 whole entry, looked up, the tested form may be a part): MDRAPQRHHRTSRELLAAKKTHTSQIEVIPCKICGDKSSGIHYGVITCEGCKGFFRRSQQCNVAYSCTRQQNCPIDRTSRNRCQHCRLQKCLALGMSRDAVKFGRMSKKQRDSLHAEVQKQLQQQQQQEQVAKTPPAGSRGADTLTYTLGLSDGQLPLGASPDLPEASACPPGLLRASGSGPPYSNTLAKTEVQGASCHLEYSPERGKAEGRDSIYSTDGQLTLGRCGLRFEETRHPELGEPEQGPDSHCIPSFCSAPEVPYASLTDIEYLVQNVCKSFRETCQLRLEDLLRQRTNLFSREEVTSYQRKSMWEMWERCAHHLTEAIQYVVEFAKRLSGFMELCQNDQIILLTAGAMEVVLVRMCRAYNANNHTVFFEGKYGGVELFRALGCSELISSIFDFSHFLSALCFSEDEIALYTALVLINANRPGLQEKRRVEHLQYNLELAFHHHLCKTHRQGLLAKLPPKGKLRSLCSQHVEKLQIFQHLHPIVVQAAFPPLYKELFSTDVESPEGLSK
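Drosophila S2 cells stably expressing Gal4-DBD/mouse RORγ fusion under metallothionein promoter plus UAS-luciferase; compound 1 h, then 700 uM CuSO4 induction for 20 h at ambient temperature; inhibition read as reduced luminescence.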
ELG1 repair inh – ELG1-dependent DNA repair inhibition | HEK293T ELG1-luciferase reporter, luminescence, 16 h; DNA damage induced by 5-fluorouridine | Potency, µM (series often up to 46.1 µM), inactives show at the top dose activity change, negative = inhibition, most hits filed as inhibitors | 330,000 tested, 2.3% active | AID 504467; also: % is scaled to controls: 0 for no effect and ±100 for the full control effect; nearly all actives have a fitted effect of over 55% in size
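Step one: seed 2,000 cells per well. Step two: pin-transfer compound or DMSO alongside 5-fluorouridine. Step three: incubate 16 hr, 37 °C, 5% CO2. Step four: add ONE-Glo, wait 30 min, read luminescence.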
Numbers without * were called inactive; [ ] = remark or other dose. Calls follow the shape of the dose curve; as a rule, active = well fitted curve in the direction sought with a large enough effect; inconclusive = small, poorly fitted or top-dose-only effect, or another doubt; inactive = no such curve, though single readings can be large; an effect the other way counts as inactive or inconclusive. Potency is read from the fitted curve at half-maximal effect.

Cc1ccc(-c2cc(-c3ccccc3)nc(Cl)n2)cc1 was read as SW480 rerep inconclusive, MCF10A rereplic -6%, Gal4-VP16 FLuc 13%, RORgamma inh 13% and ELG1 repair inh inconclusive.
`Cc1onc(-c2ccccc2)c1C(=O)N/N=C/c1ccc(Br)cc1` gave SW480 rerep 3%, MCF10A rereplic -4%, Gal4-VP16 FLuc inconclusive, RORgamma inh inconclusive and ELG1 repair inh -27%.
`O=C(Cc1ccc(Br)cc1)Nc1nc2ccccc2[nH]1` gave SW480 rerep 6%, MCF10A rereplic 9%, Gal4-VP16 FLuc -28%, RORgamma inh inconclusive and ELG1 repair inh 5%.
For N#Cc1sc2nccc(Nc3ccccc3)c2c1N the results were SW480 rerep 23µM* and MCF10A rereplic inconclusive.
For Cc1ccc(C2=NC3(CCCCCC3)NC2=S)cc1 the results were SW480 rerep -1%, MCF10A rereplic 3%, Gal4-VP16 FLuc 2.2µM*, RORgamma inh 1.4µM* and ELG1 repair inh 22%.
For O=C(CSc1cccc2cccc(Cl)c12)NC1=NCCS1 the results were SW480 rerep inconclusive, MCF10A rereplic 0%, Gal4-VP16 FLuc 11µM*, RORgamma inh 10µM* and ELG1 repair inh 0%.
Cc1cc(/C=N/n2cnnc2)c(C)n1-c1ccc(OCc2ccc(Cl)cc2Cl)cc1 was read as SW480 rerep 14%, MCF10A rereplic 1.5µM*, Gal4-VP16 FLuc 11µM*, RORgamma inh 0% and ELG1 repair inh inconclusive.
CC(=O)NC(c1ccc2ccccc2c1)c1ccc2cccnc2c1O (stereo unspecified) was read as SW480 rerep inconclusive, MCF10A rereplic inconclusive, Gal4-VP16 FLuc 1.6µM*, RORgamma inh 5µM* and ELG1 repair inh inconclusive.
CCOC(=O)CSc1nc2c(sc3ccc([N+](=O)[O-])cc32)c(=O)n1Cc1ccco1 was read as SW480 rerep -12%, MCF10A rereplic 4%, Gal4-VP16 FLuc 5.6µM*, RORgamma inh 8.9µM* and ELG1 repair inh inconclusive.
Screening O=C(CCl)N1N=C(c2ccco2)CC1c1ccco1 (stereo unspecified) returned SW480 rerep 21µM*, MCF10A rereplic inconclusive, Gal4-VP16 FLuc inconclusive, RORgamma inh 10µM* and ELG1 repair inh inconclusive.
`Cc1cc(C(=O)N/N=C/C=C/c2ccc3c(c2)OCO3)n[nH]1` gave SW480 rerep 4%, MCF10A rereplic 0%, Gal4-VP16 FLuc 1%, RORgamma inh inconclusive and ELG1 repair inh 5%.
Screening COc1cccc(/C=N/Nc2nc3ccccc3[nH]2)c1OC returned SW480 rerep -1%[9.22 µM], MCF10A rereplic 33%, Gal4-VP16 FLuc inconclusive, RORgamma inh inconclusive and ELG1 repair inh inconclusive.
C=C(C)COc1ccc(-c2n[nH]c(C)c2-c2ccc(OC)c(OC)c2)c(O)c1 was read as SW480 rerep 25%, MCF10A rereplic inconclusive, Gal4-VP16 FLuc 7.1µM*, RORgamma inh 1.4µM* and ELG1 repair inh 21µM*.
Screening CC1CCc2c(nc3sc4c(c3c2N)CCCC4)C1 (stereo unspecified) returned SW480 rerep -5%, MCF10A rereplic inconclusive, Gal4-VP16 FLuc inconclusive, RORgamma inh 13µM* and ELG1 repair inh inconclusive.
Screening COc1ccc(-c2coc3c(OC)c(OC)cc(O)c3c2=O)cc1 returned Gal4-VP16 FLuc -5% and RORgamma inh inconclusive.
For COc1cc2c(cc1NC(=S)Nc1ccccc1C)oc1ccccc12 the results were SW480 rerep -2%, MCF10A rereplic 15%, Gal4-VP16 FLuc -13%, RORgamma inh 22% and ELG1 repair inh inconclusive.
`O=C(NCC1CCCO1)c1ccc(NC(=O)c2cccc([N+](=O)[O-])c2)cc1` (stereo unspecified) gave SW480 rerep -3%, MCF10A rereplic -2%, Gal4-VP16 FLuc -5%, RORgamma inh 13% and ELG1 repair inh -11%.
`CSC1=C(C#N)C(c2ccc(Cl)cc2)C2=C(CC(C)(C)CC2=O)N1` (stereo unspecified) gave SW480 rerep 21%, MCF10A rereplic inconclusive, Gal4-VP16 FLuc -4%, RORgamma inh 29% and ELG1 repair inh 18µM*.
`CC(=O)c1sc(-c2c(C)nc3sccn23)nc1C1CCCC1` gave Gal4-VP16 FLuc 9%, RORgamma inh 24% and ELG1 repair inh 4%.
For CCCc1c(NC(=O)Nc2ccc(Cl)cc2Cl)cnn1-c1ccccc1 the results were SW480 rerep 15µM*, MCF10A rereplic inconclusive, Gal4-VP16 FLuc 0%, RORgamma inh -22% and ELG1 repair inh inconclusive.
For COC(=O)c1ccc(=O)c2nc3/c(=C/O)c(O)cc(=O)c3[nH]c12 the results were SW480 rerep -4%, MCF10A rereplic -36%, Gal4-VP16 FLuc -11%, RORgamma inh 11% and ELG1 repair inh inconclusive.
Oc1ccc(-c2csc(Nc3ccccn3)n2)c(O)c1 was read as SW480 rerep -2%, MCF10A rereplic inconclusive, Gal4-VP16 FLuc inconclusive, RORgamma inh 11µM* and ELG1 repair inh inconclusive.
COc1cc2oc(=O)cc(-c3ccc(-c4ccc(C)cc4)cc3)c2c(OC)c1OC was read as SW480 rerep -4%, MCF10A rereplic 27%, Gal4-VP16 FLuc 9%, RORgamma inh -1% and ELG1 repair inh -24%.
`CCC(=O)n1nc(NCc2ccc(OC)c(OC)c2)nc1NCc1ccc(OC)c(OC)c1` gave SW480 rerep 11%, MCF10A rereplic -7%, Gal4-VP16 FLuc 23%, RORgamma inh 0% and ELG1 repair inh 10µM*.
Screening COc1ccc(OC)c(S(=O)(=O)NC2CC(=O)N(c3cccc(F)c3)C2)c1 (stereo unspecified) returned SW480 rerep 6.5µM*, MCF10A rereplic -13% and ELG1 repair inh inconclusive.
For O=C(c1ccccc1)N1CCN(C(=O)c2ccc([N+](=O)[O-])cc2)CC1 the results were SW480 rerep -4%, MCF10A rereplic inconclusive, Gal4-VP16 FLuc -1%, RORgamma inh -11%[10 µM] and ELG1 repair inh 12%.
For CC1=C(C(=O)OCCCBr)C(c2ccc3c(c2)OCO3)NC(=O)N1 (stereo unspecified) the results were SW480 rerep 3%, MCF10A rereplic 4%, Gal4-VP16 FLuc 1%, RORgamma inh -1% and ELG1 repair inh inconclusive.
`Cc1ccc([N+](=O)[O-])cc1N=Nc1c(C)[nH]n(C(N)=S)c1=O` gave SW480 rerep -17%, MCF10A rereplic 1%, Gal4-VP16 FLuc 10µM*, RORgamma inh 7.1µM* and ELG1 repair inh -2%.

Screening data as filed in PubChem.
